The test system of this test is Vero E6 infected with SARS-CoV-2. Put plainly: inhibition of SARS-CoV-2 cytopathic effect; higher = more antiviral protection, active = above 15. The note with it: 48 h. In general terms: Protection from cytopathic effect is a common read-out in antiviral testing.

Values without a mark were called inactive.

Take `Cc1cc(S(=O)(=O)O)c2c(C)ccc(C(C)C)cc1-2` [sodium-gualenate]: the “inhibition of SARS-CoV-2 cytopathic effect” value (“inhibition” below) (1 nM) was -10.1%; the “inhibition” value (8.33 nM) is -5.96%; the “inhibition” value (100 nM) was -9.82%; the “inhibition” value (833.33 nM) was -7.07%; the “inhibition” value (10000 nM) is -0.7%.

For `CN1C(=O)N[C@H](Cc2c[nH]c3c(Cl)cccc23)C1=O` [necrostatin-2], the “inhibition” value by setting is: (1 nM) -3.13%; (8.33 nM) -7.04%; (100 nM) -6.01%; (833.33 nM) -0.96%; (10000 nM) -5.96%.

With `O=C(Nc1ccc(Br)cc1)c1cc(Br)cc(Br)c1O` [tribomsalan], the “inhibition” value (1 nM) is -1.03%; the “inhibition” value (8.33 nM) was -3.93%; the “inhibition” value (100 nM) is -1.03%; the “inhibition” value (833.33 nM) is -0.02%; the “inhibition” value (10000 nM) was 6.65%.

`N#Cc1ccc2[nH]c(O)c(-c3ccc(CN4CCOCC4)cn3)c2c1`: the “inhibition” value was -0.78% (1 nM); -0.13% (8.33 nM); -0.01% (100 nM); 4.77% (833.33 nM); 11.4% (10000 nM).

Take `N#Cc1ccccc1-c1cc(-c2ccccn2)cn(-c2ccccc2)c1=O` [Perampanel]: the “inhibition” value by setting is: (1 nM) 2.02%; (8.33 nM) 0.93%; (100 nM) 4.1%; (833.33 nM) -0.14%; (10000 nM) -5.2%.

With `N#Cc1cc(NC(=O)C(=O)O)c(Cl)c(NC(=O)C(=O)O)c1` [lodoxamide], the “inhibition” value (1 nM) was -2.56%; the “inhibition” value (8.33 nM) is 1.86%; the “inhibition” value (100 nM) is -0.16%; the “inhibition” value (833.33 nM) is -3.06%; the “inhibition” value (10000 nM) was -0.06%.

`CN1C(CCl)Nc2cc(Cl)c(S(N)(=O)=O)cc2S1(=O)=O` (stereo not given) [methyclothiazide]: the “inhibition” value (1 nM) is -0.11%; the “inhibition” value (8.33 nM) was 0.15%; the “inhibition” value (100 nM) was 1.53%; the “inhibition” value (833.33 nM) is 1%; the “inhibition” value (10000 nM) was 2.28%.

With `C=CC(=O)N1CCC(Oc2cc3c(Nc4ccc(Cl)c(Cl)c4F)ncnc3cc2OC)CC1` [poziotinib], the “inhibition” value is -7.08% (1 nM); -14.9% (8.33 nM); -15.1% (100 nM); -17.3% (833.33 nM); -15.7% (10000 nM).

Regarding `CCN1C(C)(C)CC(Oc2ccc(C(=O)Nc3ccc(NC(=O)Nc4cc(C(C)(C)C)on4)cc3)nc2)CC1(C)C`, the “inhibition” value reads like this: (1 nM) -2.79%; (8.33 nM) -0.55%; (100 nM) -1.48%; (833.33 nM) -1.05%; (10000 nM) -4.86%.

Take `CC(C)NC(=N)NC(=N)Nc1ccc(Cl)cc1` [proguanil]: the “inhibition” value by setting is: (1 nM) -0.7%; (8.33 nM) 0.28%; (100 nM) -0.95%; (833.33 nM) -1.01%; (10000 nM) -5.67%.

Turning to `Cc1cccc(C)c1NC(=O)c1ccc(N)cc1` [ameltolide], the “inhibition” value reads like this: (1 nM) 0.76%; (8.33 nM) 1.03%; (100 nM) 0.37%; (833.33 nM) -0.04%; (10000 nM) -2.67%.

Turning to `N=C(N)NS(=O)(=O)c1ccc(N)cc1` [sulfaguanidine], the “inhibition” value is 1.47% (1 nM); 1.27% (8.33 nM); -0.35% (100 nM); 0.47% (833.33 nM); 1.22% (10000 nM).

With `CCCc1cc(C)[nH]c(=O)c1CNC(=O)c1cc(-c2ccc(N3CCN(C(C)C)CC3)nc2)cc2c1cnn2C(C)C`, the “inhibition” value was -1.83% (1 nM); 1% (8.33 nM); -2.55% (100 nM); -0.64% (833.33 nM); 42.3% (active) (10000 nM).

As for `CN1CC[C@@]2(C)c3cc(O)ccc3N(C)[C@@H]12` [eseroline-(-)], the “inhibition” value by setting is: (1 nM) 0.81%; (8.33 nM) 0.96%; (100 nM) 2.54%; (833.33 nM) 3.07%; (10000 nM) 6.49%.

`O=C(CCc1ccncc1)NNC(=O)N1Cc2ccccc2Oc2ccc(Cl)cc21`: the “inhibition” value (1 nM) is 1.3%; the “inhibition” value (8.33 nM) was 1.11%; the “inhibition” value (100 nM) was 1.69%; the “inhibition” value (833.33 nM) was -0.24%; the “inhibition” value (10000 nM) was 5.24%.

`C[C@@H]1CC(=O)c2c(ccc3c2C(=O)c2cccc(O)c2C3=O)C1` [ochromycinone]: the “inhibition” value runs as follows: (1 nM) -3.4%; (8.33 nM) -1.61%; (100 nM) -3.55%; (833.33 nM) -1.87%; (10000 nM) -3.84%.

With `CCCCCCOc1ccccc1C(N)=O` [exalamide], the “inhibition” value is, setting by setting: (1 nM) -5.16%; (8.33 nM) -3.3%; (100 nM) -2.73%; (833.33 nM) -0.34%; (10000 nM) -3.76%.

As to `Clc1ccc(C(Cn2ccnc2)OCc2c(Cl)cccc2Cl)c(Cl)c1` (stereo not given) [isoconazole], the “inhibition” value by setting is: (1 nM) 0.43%; (8.33 nM) 0.08%; (100 nM) 1.75%; (833.33 nM) 1.3%; (10000 nM) -2.37%.

With `CCN(CC)CCOc1ccc(C(O)(Cc2ccc(Cl)cc2)c2ccc(C)cc2)cc1` (stereo not given) [Triparanol], the “inhibition” value is -0.73% (1 nM); 1.69% (8.33 nM); -1.43% (100 nM); -2.54% (833.33 nM); 51.4% (active) (10000 nM).

These data come from the supplement of paper PMC13380429.
